Measured values reported in PubChem BioAssay AID1159580 (chemical genetic matrix, 2015).
The campaign covered roughly 5,500 compounds. About 2,000 (36%) were called active. About 18% were inconclusive and are not listed. Cut-off read from the data, not from the text of the source: active = normalized growth mostly below about 0.91 (no sharp cut-off); inconclusive = no clear call, values can overlap the other calls; inactive = mostly above about 0.92. This is one part of the list.

Test: chemical genetic growth profiling, strain panel (AID 1159580);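 note: tested at 20 µM; growth read once vehicle control cultures reached saturation at 30 °C; 1 = growth at the plate median or of vehicle wells; lower values mean less growth of the strain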
Details: S. cerevisiae deletion strains, growth OD

Measured: normalized growth

C[C@H](N)CN1CCc2ccc(Br)cc21
inactive: locus YAL040C, strain CLN3, stronger effect = lower value 0.979 | locus YCL061C, strain MRC1 (second series), stronger effect = lower value 0.992 | locus YDR150W, strain NUM1, stronger effect = lower value 1 | locus YDR363W, strain ESC2, stronger effect = lower value 1.01 | locus YER002W, strain NOP16, stronger effect = lower value 0.992 | locus YGR078C, strain PAC10, stronger effect = lower value 1.02 | locus YJR075W, strain HOC1, stronger effect = lower value 1 | locus YMR307W, strain GAS1, stronger effect = lower value 1 | locus YNL153C, strain GIM3, stronger effect = lower value 0.997 | locus YNL175C, strain NOP13, stronger effect = lower value 1.01 | locus YNL197C, strain WHI3, stronger effect = lower value 1.02 | locus YNL224C, strain SQS1, stronger effect = lower value 1.01 | locus YOR083W, strain WHI5 (second series), stronger effect = lower value 1 | locus YPL055C, strain LGE1, stronger effect = lower value 0.968
